From PubChem BioAssay (Tox21)
Calls of active or inactive are those of the source. A call without a number means that no potency is given here. Calls come from the whole dose curve; as a rule, active = well fitted curve in the direction sought with a large enough effect in the signal ratio in the repeat runs (not every such curve was filed as active); inconclusive = weak or mixed curves, or effect the other way; inactive = no such curve, though single readings can be large or run the other way; the % refers to the signal ratio.
Potency is the fitted concentration of half-maximal effect.

What follows are compounds tested against Estrogen receptor (Homo sapiens) (UniProt P03372) (assay: qHTS assay to identify small molecule antagonists of the estrogen receptor alpha (ER-alpha) signaling pathway (AID 743069)). Conditions: HEK293 ER-alpha-UAS-bla, beta-lactamase ratio, antagonist mode; series mostly up to 69.4 µM.
Estrogen receptor (Homo sapiens), sequence (P03372 whole entry, looked up): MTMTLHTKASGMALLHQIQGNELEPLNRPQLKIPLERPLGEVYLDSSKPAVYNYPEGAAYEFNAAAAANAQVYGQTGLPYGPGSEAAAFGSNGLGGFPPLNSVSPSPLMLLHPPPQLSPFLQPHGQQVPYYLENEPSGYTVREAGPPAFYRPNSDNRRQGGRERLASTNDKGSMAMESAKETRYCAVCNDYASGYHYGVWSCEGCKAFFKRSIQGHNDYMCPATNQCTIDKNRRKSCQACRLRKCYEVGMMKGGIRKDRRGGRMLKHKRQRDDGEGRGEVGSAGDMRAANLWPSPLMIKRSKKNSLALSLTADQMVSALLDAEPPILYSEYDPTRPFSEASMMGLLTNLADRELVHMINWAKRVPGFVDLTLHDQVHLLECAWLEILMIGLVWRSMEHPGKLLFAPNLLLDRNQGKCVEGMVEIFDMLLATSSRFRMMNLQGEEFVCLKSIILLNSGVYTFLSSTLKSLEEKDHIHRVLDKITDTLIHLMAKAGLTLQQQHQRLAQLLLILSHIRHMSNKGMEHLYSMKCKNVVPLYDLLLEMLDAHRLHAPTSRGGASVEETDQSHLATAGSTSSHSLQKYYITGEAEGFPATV
Excerpt: National Center for Advancing Translational Sciences [NCATS]
NIH Chemical Genomics Center [NCGC]
U.S. Environmental Protection Agency [EPA]
National Institutes of Environmental Health Sciences [NIEHS]
National Toxicology Program [NTP]
U.S. Food and Drug Administration [FDA]
Estrogen receptor (ER), a nuclear hormone receptor, plays an important role in development, metabolic homeostasis and reproduction. Two subtypes of ER, ER-alpha and ER-beta have similar expression patterns with some uniqueness in both types. Endocrine disrupting chemicals (EDCs) and their interactions with steroid hormone receptors like ER causes disruption of normal endocrine function. To identify the compounds that inhibit ER signaling, an ER-alpha-UAS-bla GripTiteTM cell line (Invitrogen, Carlsbad, CA, USA) containing a beta-lactamase reporter gene under the control of an Upstream Activator Sequence (UAS) stably integrated into HEK293 cells was used to screen the Tox21 10K compound library.
Tox21 Assay Protocol Summary:
ER-alpha-bla cells were cultured in assay medium containing 2% charcoal stripped FBS overnight in the culture flasks before the assay was performed. The cells were dispensed at 5,000 cells/5 uL of assay medium per well into black wall/clear-bottom 1536-well plates using a Multidrop Combi (ThermoFisher Scientific, Waltham, MA) dispenser. After the assay plates were incubated at a 37C and 5% CO2 for 4 hr, 23 nL of compounds dissolved in DMSO, positive controls or DMSO only was transferred to the assay plate by a Pintool station (Kalypsys, San Diego, CA), followed by addition of 1 uL of 17beta-estradiol in assay medium using a Flying Reagent Dispenser (Aurora Discovery, San Diego, CA). The plates were incubated at 37C and 5% CO2 for 18 hr. Then 1 uL of LiveBLAzerTM B/G FRET substrate was added using a Flying Reagent Dispenser, the plates were incubated at room temperature for 2 hours, and fluorescence intensity was measured by an Envision plate reader (PerkinElmer, Shelton, CT).
`CN1CCN(CCC=C2c3ccccc3Sc3ccc(S(=O)(=O)N(C)C)cc32)CC1` was tested, and the Potency was “inactive”.
`CS(=O)(=O)OCC(O)C(O)COS(C)(=O)=O` (stereo not given) was tested, and the Potency was “inactive”.
With `Cc1cccc(C)c1N(CCCc1cccnc1)C(=O)C(C)N` (stereo not given) the Potency was “inactive”.
With `CCOC(=O)[C@H](CS)NCCN[C@@H](CS)C(=O)OCC` the Potency was “inactive”.
For `CC1(C)N=C(N)N=C(N)N1c1ccc(Cl)cc1`, the Potency was “inactive”.
For `CC[C@H](C)[C@H]1O[C@]2(CC[C@@H]1C)C[C@@H]1C[C@@H](C/C=C(\C)[C@@H](O[C@H]3C[C@H](OC)[C@@H](O[C@H]4C[C@H](OC)[C@@H](O)[C@H](C)O4)[C@H](C)O3)[C@@H](C)/C=C/C=C3\CO[C@@H]4[C@H](O)C(C)=C[C@@H](C(=O)O1)[C@]34O)O2`, the Potency was 7.56 µM [inconclusive] (active).
With `CCOC(=O)[C@@H](N)CS` the Potency was “inactive”.
In the case of `CCCCCCCCCCCCCCCCCCOP(=O)([O-])OC1CC[N+](C)(C)CC1`, the Potency is reported as “inactive”.
`CC(CN1c2ccccc2Sc2cccnc21)N(C)C` (stereo not given) was tested, and the Potency was “inactive”.
For `CC(C)[C@H](N)C(=O)OCC(CO)OCn1cnc2c(=O)[nH]c(N)nc21` (stereo not given in full), the Potency was “inactive”.
`CO/N=C(\C(=O)N[C@@H]1C(=O)N2C(C(=O)O)=C(CSc3nnnn3C)CS[C@H]12)c1csc(N)n1` was tested, and the Potency was “inactive”.
For `CN(C)C=Nc1c(I)cc(I)c(CCC(=O)O)c1I`, the Potency was “inactive”.
With `O=S(=O)(O)c1cc(O)c2c(N=Nc3ccc(Nc4ccccc4)c4c(S(=O)(=O)O)cccc34)cc(S(=O)(=O)O)cc2c1` the Potency was “inactive”.
With `NC[C@@H]1O[C@H](O[C@H]2[C@@H](O)[C@H](O[C@@H]3[C@@H](O)[C@H](N)C[C@H](N)[C@H]3O[C@H]3O[C@H](CO)[C@@H](O)[C@H](O)[C@H]3N)O[C@@H]2CO)[C@H](N)[C@@H](O)[C@@H]1O` the Potency was “inactive”.
In the case of `Cc1nc(NS(=O)(=O)c2ccc(N)cc2)nc(C)c1Br`, the Potency is reported as “inactive”.
In the case of `NCCCC[C@H](N)C(=O)O`, the Potency is reported as “inactive”.
In the case of `OC[C@H]1OC([S-])[C@H](O)[C@@H](O)[C@@H]1O.[Au+]` (stereo not given in full), the Potency is reported as “inactive”.
With `C=CCN1CCCC1CNC(=O)c1cc(S(N)(=O)=O)cc(OC)c1OC` (stereo not given) the Potency was “inactive”.
With `CCCCCCCCCCCCCCCC(=O)O[C@@H]1[C@@H](O)[C@@H](O)[C@@H]([C@H](NC(=O)[C@@H]2C[C@@H](CCC)CN2C)[C@H](C)Cl)O[C@@H]1SC` the Potency was “inactive”.
For `COc1cc2[nH]c(C)c(CCN3CCN(c4ccccc4)CC3)c2cc1OC`, the Potency was “inactive”.
For `O=C(O)C1=C(CSc2nnnn2CS(=O)(=O)O)CS[C@@H]2[C@H](NC(=O)[C@H](O)c3ccccc3)C(=O)N12`, the Potency was “inactive”.
For `CCN1C(=O)NC(c2ccccc2)C1=O` (stereo not given), the Potency was “inactive”.
`CC(C)(C)CC(C)(C)c1cc(Cc2cc(C(C)(C)CC(C)(C)C)cc(-n3nc4ccccc4n3)c2O)c(O)c(-n2nc3ccccc3n2)c1` was tested, and the Potency was “inactive”.
For `C#CCC(Cc1cnc2nc(N)nc(N)c2n1)c1ccc(C(=O)N[C@@H](CCC(=O)O)C(=O)O)cc1` (stereo not given in full), the Potency was “inactive”.
For `O=C(O)CCC/C=C\C[C@@H]1[C@@H](/C=C/[C@@H](O)COc2cccc(Cl)c2)[C@H](O)C[C@@H]1O`, the Potency was “inactive”.
In the case of `CCC[C@@H]1C[C@@H](C(=O)N[C@@H]([C@H]2O[C@H](SC)[C@H](O)[C@@H](O)[C@H]2O)[C@H](C)Cl)N(C)C1`, the Potency is reported as “inactive”.
With `COc1ccc(C(=O)CCC(=O)O)c2ccccc12` the Potency was “inactive”.
With `[O]=[Bi][O]C(=O)[O][Bi]=[O]` the Potency was “inactive”.
In the case of `CC[C@H]1OC(=O)[C@H](C)[C@@H](O[C@H]2C[C@@](C)(OC)[C@@H](O)[C@H](C)O2)[C@H](C)[C@@H](O[C@@H]2O[C@H](C)C[C@H](N(C)C)[C@H]2O)[C@](C)(O)C[C@@H](C)[C@@H]2N[C@@H](COCCOC)O[C@@H]([C@H]2C)[C@]1(C)O`, the Potency is reported as “inactive”.
In the case of `CC(=O)O[C@H]1C(=O)[C@@]2(C)[C@H]([C@H](OC(=O)c3ccccc3)[C@]3(O)C[C@H](OC(=O)[C@H](O)[C@@H](NC(=O)c4ccccc4)c4ccccc4)C(C)=C1C3(C)C)[C@]1(OC(C)=O)CO[C@@H]1C[C@@H]2O`, the Potency is reported as “inactive”.
In the case of `CN1CCCC(CN2c3ccccc3Sc3ccccc32)C1` (stereo not given), the Potency is reported as 19 µM [inhibitor] (active).
`O=C(O)c1ccc(OCCn2ccnc2)cc1` was tested, and the Potency was “inactive”.
`CN1CCN(C(c2ccccc2)c2ccc(Cl)cc2)CC1` (stereo not given) was tested, and the Potency was “inactive”.
With `COc1ccc(CCNCC(O)COc2cccc(C)c2)cc1OC` (stereo not given) the Potency was “inactive”.
With `CCC(Oc1ccccc1)C(=O)N[C@@H]1C(=O)N2[C@@H]1SC(C)(C)[C@@H]2C(=O)O` (stereo not given in full) the Potency was “inactive”.
In the case of `CC1C(=O)CC2C3(C)CCC2(C(C)C(=O)O)C(=O)C13` (stereo not given), the Potency is reported as “inactive”.
With `OCC(S)CS` (stereo not given) the Potency was “inactive”.
`CN1CC(O)c2cc(N=NC(N)=O)c(O)cc21` (stereo not given) was tested, and the Potency was “inactive”.
In the case of `Nc1nc2[nH]cc(CCc3ccc(C(=O)N[C@@H](CCC(=O)O)C(=O)O)cc3)c2c(=O)[nH]1`, the Potency is reported as “inactive”.
With `CCC(=O)NS(=O)(=O)c1ccc(-c2c(-c3ccccc3)noc2C)cc1` the Potency was “inactive”.
